HCV inh = blocks hepatitis C virus; Huh7.5.1 HCVcc-Cre infection, luciferase reporter, 44 h; Potency, µM (series often up to 41.8 µM), for the others: at the top dose activity change, negative = inhibition, hits mostly inhibitors; hit rate 3.4% among 340,000; AID 651820; further: potency means the concentration at half of the fitted maximal effect
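A cell-based infection assay in which seeded cells (1,000 per well) receive test compound after 4 h, are inoculated with HCVcc-Cre at approximately 0.5 moi, and are incubated 44 h before luminescence detection.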
Sm TGR block = blocks Schistosoma mansoni thioredoxin glutathione reductase | Potency, µM (series often up to 114 µM), inactives show top-dose activity change, negative = inhibition, usual class: inhibitors | purified TGR, DTNB reduction, TNB absorbance 405 nm | hit rate 3% among 360,000 | Q962Y6; further: potency means the concentration at half of the fitted maximal effect; nearly all actives have a fitted effect of over 60% in size
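First, TGR (20 nM dispensed) and NADPH were mixed with compound. Second, a 15 min room-temperature incubation followed. Third, further NADPH and then DTNB were added to start the reaction. Finally, TNB absorbance was monitored kinetically.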
FMDV inh = antivirals against foot and mouth disease virus; Potency, µM (series often up to 57.9 µM), for inactives: top-dose activity change, negative = inhibition, usual class: inhibitors; AID 1159524; hit rate 1.2% among 410,000; FMDV antiviral cell-based qHTS; calls by dose curve; tested in HEK293T cells; further: read-out not given here; potency means the concentration at half of the fitted maximal effect; nearly all actives have a fitted effect of over 45% in size
Vaccinia Venus = inhibitors of vaccinia virus (Venus reporter); Vaccinia virus Venus reporter expression, fluorescence; hit rate 0.46% among 330,000; Potency, µM (titrated, usually from 36.5 µM), for inactives: at the highest dose activity change, negative = inhibition, usual class: inhibitors; calls by dose curve; tested in A549 cells; further: potency means the concentration at half of the fitted maximal effect; nearly all actives have a fitted effect of over 30% in size
HCMV antiviral = human cytomegalovirus inhibition; activity change, negative = inhibition, % at 57.5 µM; hit rate 4.5% among 410,000; AID 1259415; HFF cells, HCMV-luciferase reporter, 72 h; stronger effect = lower value; in the data active means activity change below about -60%; inconclusive means no clear call, values can overlap the other calls; inactive means above about -39%
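HFF cells seeded 16 h at 37C, treated with compounds, infected with luciferase-reporter HCMV at MOI 1 PFU/cell; luciferase read at 72 h post infection, normalized to buffer-only and Salinomycin controls.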
Vaccinia mCherry = vaccinia inhibition (mCherry reporter); Potency, µM (highest dose often 36.5 µM), without a hit: top-dose activity change, negative = inhibition, hits mostly inhibitors; hit rate 0.63% among 310,000; AID 720579; Vaccinia virus mCherry reporter infection, fluorescence; calls by dose curve; tested in A549 cells; further: potency means the concentration at half of the fitted maximal effect; nearly all actives have a fitted effect of over 35% in size
An asterisk follows results filed as active; i = inactive; ? = inconclusive; nt = no result shown. Hits are enriched below; roughly 9.3% of the tested compounds scored in any of these assays. Unless noted, the call rests on the fitted dose curve; in most records, active means well fitted curve in the direction sought with a large enough effect; inconclusive means small, poorly fitted or top-dose-only effect, or another doubt; inactive means no such curve, though single readings can be large; an effect the other way counts as inactive or inconclusive. On the % scale 0 is the no-effect control and ±100 the full control effect.

SMILES	HCV inh	Sm TGR block	FMDV inh	Vaccinia Venus	HCMV antiviral	Vaccinia mCherry
CCOC(=O)c1nc(NNC(=O)c2ccc([N+](=O)[O-])cc2)sc1C	?	?	-2%	?	-97*	?
Clc1ccc(-c2nnc(NCCN3CCCC3)c3ccccc23)cc1	?	-16%	0.89µM*	nt	-23	nt
Cc1cc(C(=O)NCc2ccco2)c2ccccc2n1	11%	44%	5%	-6%	38	i
Cn1cc([C@@H]2C[C@H]3CN(Cc4cccc(Cl)c4)C(=O)[C@]34CCCN24)c(-c2ccccc2)n1	10µM*	-1%	-12%	-11%	-13	?
Cc1ccc(NC(=S)N2CCCCCC2)c(C)c1	-10%	-28%	31%	-6%	-10	?
CCOC(=O)COc1ccc2nsnc2c1	2%	0%	-15%	?	70	nt
CCC[C@H]1[C@@H](NS(=O)(=O)c2ccc(Cl)cc2)CC[C@@]23CCCN2C(=O)CCC[C@@H]13	nt	nt	nt	nt	-17	nt
COCCCNC(=S)N/N=C/c1ccccc1O	-18%	-15%	55%	nt	-62*	nt
O=C(COc1ccc(S(=O)(=O)N2CCOCC2)cc1)Nc1ccc(Br)cc1	10µM*	nt	?	nt	-26	nt
C[C@H]1[C@@H](NS(=O)(=O)c2ccc(C(F)(F)F)cc2)CC[C@@]23CCCN2C(=O)CCC[C@@H]13	nt	nt	nt	nt	-25	nt
CC(=O)NS(=O)(=O)c1ccc(NC(=O)c2ccc(S(=O)(=O)N3CCCC3)cc2)cc1	3%	3%	-17%	nt	-8	nt
Cc1ccc(Cl)c(OCC(=O)OC(C)C(=O)NC2CC2)c1 (stereo not drawn)	8%	6%	-18%	-5%	-30	-13%
Cc1ccc(S(=O)(=O)CCC(=O)Nc2sccc2C#N)cc1	4%	45µM*	-7%	-27%	-36	-18%
COc1ccc(NC(=O)CN2C(=O)NC3(CCCCCC3)C2=O)cc1Cl	25µM*	nt	-12%	-17%	17	0%
CCc1nc(N2CCN(C(=O)CCl)CC2)c2c3c(sc2n1)CC(C)CC3 (stereo not drawn)	?	16µM*	?	-28%	-10	-3%
CC(O)C(NS(=O)(=O)c1ccc(Cl)cc1)C(=O)OCC(=O)c1ccc2c(c1)NC(=O)CO2 (stereo not drawn)	6%	nt	0%	8%	-1	-13%
CCOc1ccc(C2C(C(=O)c3ccc(C)o3)=C(O)C(=O)N2c2nc(C)c(C(=O)OC)s2)cc1 (stereo not drawn)	-11%	45µM*	8%	nt	-26	nt
CCc1c(-c2ccc(Cl)cc2)ncn1Cc1cccc(-c2ccccc2)c1	nt	nt	?	?	-35	?
CCn1c(SCc2nnc(-c3ccccc3)o2)nc2c1c(=O)n(C)c(=O)n2C	5%	7%	nt	nt	nt	nt
O=C(c1ccc(NS(=O)(=O)c2ccc3[nH]c(=O)[nH]c3c2)cc1)N1CCN(c2ccccc2O)CC1	12%	-33%	-14%	-2%	-9	?
COc1ccccc1Nc1nnc(SCC(=O)c2cc(C)n(CC3CCCO3)c2C)s1 (stereo not drawn)	?	7%	-19%	-15%	-76*	nt
COc1ccc(S(=O)(=O)NCc2ccc(C(=O)N3CCN(Cc4ccccc4)CC3)cc2)cc1	32µM*	-20%	?	nt	?	nt
COc1ccccc1CCNC(=O)CSCC(=O)Nc1ccccc1F	nt	nt	-28%	-19%	-30	-1%

Screening data (PubChem)
